Measured values published in publication PMC5540273 (PLoS ONE, 2017).

Tests used:
Conditions in all cases: concentration: 1 μM, replicates: in singlicate; n = 1
DAPK2 = tested on: DAPK2
DAPK3 = tested on: DAPK3
DCAMKL1 = tested on: T1, DCAMKL1
T1 construct: gene DCLK1

DCAMKL2 = tested on: T2, DCAMKL2
T2 construct: gene DCLK2

DCAMKL3 = tested on: T3, DCAMKL3
T3 construct: gene DCLK3

DDR1 = tested on: DDR1
DDR2 = tested on: DDR2
DLK = tested on: T4, DLK
T4 construct: gene MAP3K12

DMPK2 = tested on: T5, DMPK2
T5 construct: gene CDC42BPG

DMPK = tested on: DMPK
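Note: KINOMEscan kinase panel screen.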

Structure (SMILES) | %Inh (DAPK2) [%] | %Inh (DAPK3) [%] | %Inh (DCAMKL1) [%] | %Inh (DCAMKL2) [%] | %Inh (DCAMKL3) [%] | %Inh (DDR1) [%] | %Inh (DDR2) [%] | %Inh (DLK) [%] | %Inh (DMPK2) [%] | %Inh (DMPK) [%]
CCn1c(-c2cccnc2O)nc2cnccc21 [SB-736715] | 0 | 0 | 0 | 3 | 0 | 0 | 0 | 19 | 0 | 0
CS(=O)(=O)c1ccc(-c2c(-c3ncn[nH]3)sc(N3CCOCC3)c2C#N)cc1 | 0 | 0 | 19 | 23 | 19 | 0 | 18 | 53 | 15 | 0
Cc1cccc(-c2cc(Nc3ccncc3)c3ccccc3n2)n1 [GSK223675] | 0 | 9 | 3 | 0 | 1 | 9 | 0 | 0 | 7 | 0
O=C1NC(=O)C(N2CCc3ccccc32)=C1c1ccccc1Cl [SB-373598] | 23 | 4 | 10 | 0 | 11 | 12 | 14 | 0 | 12 | 26
CC(C)(C)c1ccc(C(=O)Nc2cn3cc(Cl)ccc3n2)cc1 | 0 | 3 | 15 | 0 | 18 | 0 | 20 | 0 | 0 | 0
Cc1ccccc1-n1cnc2c(N)ncnc21 [SKF-97510] | 10 | 12 | 0 | 0 | 0 | 11 | 0 | 0 | 0 | 0
O=C(Nc1n[nH]c2cc(-c3cccc(F)c3F)ccc12)C1CC1 [SB-733894] | 24 | 35 | 21 | 0 | 0 | 0 | 0 | 0 | 0 | 0
CC(=O)Nc1nc2cnc(Nc3cc(NC(=O)c4cccc(CCC#N)c4)ccc3C)nc2s1 | 6 | 8 | 12 | 13 | 12 | 100 | 86 | 0 | 3 | 12
COC(=O)c1c(-c2ccccc2)c2cc(C(=O)O)ccc2c(=O)n1Cc1ccccc1 | 0 | 0 | 5 | 4 | 26 | 92.6 | 63 | 0 | 0 | 12
O=c1cc(N2CCOCC2)nc2n(Cc3cccc(Cl)c3Cl)ccn12 [GSK2286295] | 7 | 15 | 5 | 0 | 20 | 0 | 0 | 0 | 0 | 3
Cc1cc(N2Cc3ccccc3C2)nc(Nc2ccc(S(=O)(=O)N3CCOCC3)cc2)n1.Cl [GSK1669917] | 5 | 100 | 21 | 0 | 0 | 0 | 9 | 2 | 1 | 0
COc1ccc(Nc2nccc(NCCNC(=O)Nc3ccccc3F)n2)cc1 [GSK1379901] | 0 | 8 | 15 | 0 | 8 | 11 | 0 | 0 | 0 | 0
COc1ccccc1-c1ccc2c(NC(=O)C3CC3)n[nH]c2n1 [SB-711239] | 11 | 3 | 0 | 3 | 0 | 10 | 22 | 5 | 0 | 1
COc1cc2nccc(Nc3ccc(NC(=O)c4ccc(C)cc4)c(O)c3)c2cc1OC.Cl [GW440132] | 8 | 19 | 8 | 7 | 16 | 0 | 5 | 6 | 0 | 0
Cc1ccc(-c2cc(-c3c[nH]nc3-c3ccccn3)ccn2)cc1 [GW684088] | 9 | 25 | 21 | 24 | 0 | 13 | 47 | 45 | 5 | 0
Cl.NC(=O)c1cccc(Nc2nccc(Nc3ccc(Oc4cccc(Cl)c4)c(Cl)c3)n2)c1 [GW659008] | 0 | 22 | 0 | 13 | 0 | 1 | 0 | 24 | 55 | 0
Cc1cc(NCC(c2ccccc2)c2ccccc2)nc(NCc2ccc(C(F)(F)F)cc2)n1 [GW497681] | 0 | 0 | 0 | 11 | 0 | 0 | 20 | 39 | 1 | 0
Nc1nc(-c2nccs2)c(-c2ccnc3ccccc23)s1 [GW693542] | 0 | 10 | 13 | 0 | 6 | 9 | 5 | 33 | 6 | 100
